JMJD2A Tudor – JMJD2A Tudor domain (human) inhibition | O75164 | AlphaScreen JMJD2A-Tudor / H3K4me3 peptide binding | Potency, µM (doses to about 114 µM), hits mostly inhibitors | actives 4.4% (n = 390,000) | AID 504339; also: nearly all actives have a fitted effect of over 50% in size
BAZ2B inh – blocks human BAZ2B; AlphaScreen BAZ2B-H3K14Ac peptide displacement; Potency, µM (doses to about 114 µM), actives largely listed as inhibitors; actives 4.4% (n = 360,000); AID 504333; also: nearly all actives have a fitted effect of over 60% in size
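Compounds, titrated to a top concentration of 110 uM, were incubated 30 min at room temperature with preformed BAZ2B/acetyl-K14 H3 peptide complex (50 nM each). Proximity signal was measured by AlphaScreen after 20 min with beads.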
L3MBTL1 inh – inhibitors of human L3MBTL1; Q9Y468; AID 485360; AlphaScreen L3MBTL1–H3K9me1 peptide binding; Potency, µM (series often up to 57.1 µM), actives largely listed as inhibitors; actives 0.66% (n = 230,000); also: nearly all actives have a fitted effect of over 60% in size
Target sequence (Q9Y468 whole entry, looked up): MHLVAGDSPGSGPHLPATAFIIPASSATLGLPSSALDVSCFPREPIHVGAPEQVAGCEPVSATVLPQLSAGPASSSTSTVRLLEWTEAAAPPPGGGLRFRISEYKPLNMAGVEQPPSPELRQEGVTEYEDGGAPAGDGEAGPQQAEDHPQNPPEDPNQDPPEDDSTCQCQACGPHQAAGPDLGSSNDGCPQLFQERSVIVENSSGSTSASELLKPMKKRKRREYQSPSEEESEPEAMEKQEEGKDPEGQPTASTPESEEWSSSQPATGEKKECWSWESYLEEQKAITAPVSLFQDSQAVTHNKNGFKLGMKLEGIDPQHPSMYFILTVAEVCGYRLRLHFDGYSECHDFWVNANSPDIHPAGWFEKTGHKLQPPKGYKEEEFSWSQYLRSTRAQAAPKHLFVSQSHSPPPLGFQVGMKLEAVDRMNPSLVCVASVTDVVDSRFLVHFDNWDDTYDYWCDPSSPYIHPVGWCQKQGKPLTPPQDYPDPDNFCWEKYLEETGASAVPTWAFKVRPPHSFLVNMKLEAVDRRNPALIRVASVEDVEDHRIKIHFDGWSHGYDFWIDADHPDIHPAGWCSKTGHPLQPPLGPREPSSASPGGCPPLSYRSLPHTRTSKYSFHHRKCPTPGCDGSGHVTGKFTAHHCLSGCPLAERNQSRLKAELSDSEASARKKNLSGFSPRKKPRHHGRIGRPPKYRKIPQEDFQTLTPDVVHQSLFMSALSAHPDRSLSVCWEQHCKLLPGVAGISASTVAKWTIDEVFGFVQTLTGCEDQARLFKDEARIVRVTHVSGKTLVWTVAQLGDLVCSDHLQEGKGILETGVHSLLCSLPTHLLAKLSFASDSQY
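Read-out is AlphaScreen signal from streptavidin donor and nickel chelate acceptor beads (10 ug/mL final each) bridging L3MBTL1 (50 nM) and biotinylated K9-monomethylated H3(1-15) peptide (75 nM), after 30 min compound exposure at room temperature.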
G9a inh – blocks human histone lysine methyltransferase G9a; G9a H3K9 monomethylation, AlphaScreen, 2 h; Potency, µM (highest dose often 102 µM), usual class: inhibitors; actives 8.8% (n = 350,000); AID 504332; also: nearly all actives have a fitted effect of over 75% in size
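Enzyme 20 nM + cpd, 15 min RT; add b-H3K9 pep 500 nM / SAM 20 uM; 2 h RT; anti-H3K9me1 Ab 0.5 ug/mL + SA donor / anti-rabbit acceptor beads 20 ug/mL each, 10 min; AlphaScreen read.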
HP1b chromo inh – blocks HP1-beta chromodomain binding to methylated histone tails; actives 0.56% (n = 390,000); P83916; Potency, µM (doses to about 114 µM), hits mostly inhibitors; AlphaScreen HP1-beta / biotin-H3K9me3 peptide binding; also: nearly all actives have a fitted effect of over 70% in size
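HP1-beta protein (50 nM final) preincubated 30 min at room temperature with biotinylated H3(1-18)K9me3 peptide (50 nM) in PBS pH 7.4, 0.01% Tween-20, then compound added for 30 min. AlphaScreen streptavidin donor/nickel chelate acceptor beads (10 ug/mL final), 30 min dark, luminescence read.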
Of the large screens only hits and unclear results are named; the others gave an inactive call. Sampled rows, rich in hits. Any-hit rate of the full collection: about 11%. Calls follow the shape of the dose curve; as a rule, active = well fitted inhibition curve with a large enough effect; inconclusive = small, poorly fitted or top-dose-only effect; inactive = no such curve, though single readings can be large or run the other way.

O=C(NC(=S)NNC(=O)c1ccco1)c1ccc(F)cc1	G9a inh 13µM (no result: L3MBTL1 inh)
N#C/C(=C\c1cc(O)c(O)c(O)c1)C(N)=O	JMJD2A Tudor 3.5µM, HP1b chromo inh inconclusive (no result: G9a inh)
CCc1ccc(CN2CCc3nc(Nc4ccc5c(c4)OCCO5)ncc3C2)cc1	JMJD2A Tudor 28µM, BAZ2B inh 14µM, HP1b chromo inh inconclusive (no result: L3MBTL1 inh)
CC(C)(C)C1CCC(=NNC(=S)NCc2ccccc2)CC1 (centres undefined)	JMJD2A Tudor inconclusive, BAZ2B inh inconclusive, G9a inh 8.9µM
CC(=O)c1ccc(NC(=S)NC(=O)/C=C/c2ccco2)cc1	JMJD2A Tudor inconclusive, BAZ2B inh inconclusive, L3MBTL1 inh inconclusive, G9a inh 44.7µM
O=C(Nc1cccc(Cl)c1)c1cccc(Oc2ccc([N+](=O)[O-])cc2Cl)c1	none
COc1ccc(CNC(=O)C2CCN(S(=O)(=O)c3c(C)noc3/C=C/c3ccccc3F)CC2)cc1	none (no result: L3MBTL1 inh)
COc1ccc(NC(=S)N2CCN(S(=O)(=O)c3ccc(OC)cc3)CC2)cc1	JMJD2A Tudor 89µM, BAZ2B inh inconclusive (no result: L3MBTL1 inh, G9a inh)
O=C(NNC(=S)Nc1ccccc1)c1cc(Br)ccc1Cl	G9a inh 40µM (no result: L3MBTL1 inh)
O=c1[nH]c2cc3c(cc2cc1CN(Cc1ccccc1)Cc1nnnn1Cc1ccco1)OCCO3	JMJD2A Tudor inconclusive, L3MBTL1 inh inconclusive, G9a inh 25µM (no result: BAZ2B inh)
O=C1NC2(NN1c1ccccc1)C1CC3CC(C1)CC2C3 (centres undefined)	G9a inh inconclusive (no result: L3MBTL1 inh)
Cc1ccc(NC(=S)NCC23C=CC(O2)C2C(=O)N(c4ccc(C)cc4)C(=O)C23)cc1 (centres undefined)	JMJD2A Tudor 89µM, G9a inh 7.9µM, HP1b chromo inh inconclusive
CCCOc1ccc(CNC(=O)CN2C(=O)c3cccnc3Oc3ccc(C)cc32)cc1	none (no result: L3MBTL1 inh)
CNc1nnc(SCC(=O)c2c(N)n(C3CC3)c(=O)[nH]c2=O)s1	G9a inh 45µM
Cc1ccc(-c2csc(NC(=O)c3ccno3)n2)cc1	JMJD2A Tudor 79µM, BAZ2B inh inconclusive, G9a inh 50µM (no result: L3MBTL1 inh)
Clc1ccc(OCCn2cnc(Cl)c2Cl)cc1	BAZ2B inh inconclusive, G9a inh 50.1µM, HP1b chromo inh inconclusive
CCCCn1c(N)c(N(CCOC)C(=O)c2cc3c(s2)CCC(C)C3)c(=O)[nH]c1=O (centres undefined)	G9a inh 35µM
CCCc1nnc(NC(=O)CCC(=O)NCc2ccc(OC)cc2)s1	none
CCCc1cc(=O)[nH]c(Nc2ccc(N3CCCCC3)cc2)n1	JMJD2A Tudor 50µM, BAZ2B inh 50µM, G9a inh 8.9µM, HP1b chromo inh inconclusive
Cc1ccc(OCC(=O)OCc2cc(=O)n3nc(-c4cccs4)sc3n2)cc1C	none (no result: L3MBTL1 inh)
O=C(CCS(=O)(=O)c1nc(-c2ccc3c(c2)OCO3)cc(C(F)(F)F)n1)Nc1ccc(Br)cc1	none (no result: L3MBTL1 inh)
CC(C)OCCCN(CC(O)c1ccccc1)CC(O)c1ccccc1 (centres undefined)	JMJD2A Tudor 5.6µM, BAZ2B inh inconclusive, G9a inh 7.9µM, HP1b chromo inh inconclusive
Cc1ccccc1-n1ncc2c([N+](=O)[O-])cc([N+](=O)[O-])cc21	JMJD2A Tudor 56.2µM, BAZ2B inh 31.6µM, L3MBTL1 inh inconclusive, G9a inh inconclusive, HP1b chromo inh 39.8µM
CN(C)c1ccc(-c2nc3ccccn3c2/N=C/c2ccc(Br)cc2)cc1	JMJD2A Tudor 45µM, BAZ2B inh 11µM, L3MBTL1 inh inconclusive, G9a inh 10µM, HP1b chromo inh inconclusive
O=C(c1cc(-c2ccc(Br)cc2)n[nH]1)N1CCN(S(=O)(=O)c2ccc(Br)s2)CC1	none (no result: L3MBTL1 inh)
CCCOC(=O)c1cc(-c2ccc(/C=C3/C(=O)N(C)C(=O)C(C#N)=C3C)o2)ccc1Cl	JMJD2A Tudor 56µM, HP1b chromo inh inconclusive (no result: BAZ2B inh, L3MBTL1 inh, G9a inh)
Cc1cnc(NC(=O)NCC2CCCC(CNC(=O)Nc3ncc(C)s3)C2)s1 (centres undefined)	JMJD2A Tudor inconclusive, BAZ2B inh 32µM, G9a inh inconclusive (no result: L3MBTL1 inh)
Cn1cc([N+](=O)[O-])c(C(=O)Nc2ccc(-c3nc4ccccc4[nH]3)cc2)n1	JMJD2A Tudor 56µM, BAZ2B inh inconclusive
CC(Sc1nnc2ccc3ccccc3n12)C(=O)Nc1ccc(Cl)cc1 (centres undefined)	JMJD2A Tudor inconclusive, G9a inh inconclusive (no result: L3MBTL1 inh)
COc1ccc(-c2csc(NC(=O)CN3C(=O)NC4(CCCC4)C3=O)n2)cc1	none
CC1=C(C(=O)OCc2ccccc2)C(c2ccccc2[N+](=O)[O-])NC(=O)N1C (centres undefined)	G9a inh 40µM (no result: L3MBTL1 inh)
CCOC(=O)N1CCc2c(sc3c2c(=O)n(-c2ccc(F)cc2)c(=O)n3CC(=O)c2ccccc2)C1	none (no result: L3MBTL1 inh)
C[n+]1c(-c2ccccc2)cc2c(=Cc3ccccc3)c3ccccc3n21	JMJD2A Tudor 40µM, HP1b chromo inh inconclusive (no result: BAZ2B inh, L3MBTL1 inh, G9a inh)
Cc1cccc2nc(CSCc3ccco3)cn12	BAZ2B inh inconclusive, L3MBTL1 inh inconclusive, G9a inh 44.7µM
O=C(Cc1ccccc1[N+](=O)[O-])OCC(=O)N1CCN(c2ccccc2)CC1	none
CCOC(=O)C1CCN(CC(=O)N2CCc3ccccc32)CC1	none (no result: L3MBTL1 inh)
O=C(CNC(=O)N1CC(=O)Nc2ccccc21)NCCc1c[nH]c2ccccc12	none (no result: L3MBTL1 inh)
CN1CCN(C(c2ccc(F)cc2)c2ccc3cccnc3c2O)CC1 (centres undefined)	none (no result: BAZ2B inh, L3MBTL1 inh, G9a inh)
O=S1(=O)C=C(SCCN2CCCCC2)c2ccccc21	G9a inh 50.1µM
COc1ccc(-n2nc(C(=O)Nc3ccc(Cl)cn3)c3c4ccccc4n(C)c3c2=O)cc1Cl	none (no result: BAZ2B inh, L3MBTL1 inh)
Cc1cc(-c2n[nH]c(=S)n2/N=C/c2sccc2C)n[nH]1	JMJD2A Tudor 3.16µM, BAZ2B inh inconclusive, G9a inh 1.26µM, HP1b chromo inh inconclusive
CC(N)CCCP(=O)(O)O (centres undefined)	none (no result: JMJD2A Tudor, BAZ2B inh, L3MBTL1 inh, HP1b chromo inh)
Cc1cc(=O)n(Cc2cccc(Cl)c2)c2c1c(C)nn2C	none (no result: L3MBTL1 inh)
COc1cc(NC(=O)CCn2nc(C)c(S(=O)(=O)N3CCCCC3)c2C)cc(OC)c1OC	none (no result: L3MBTL1 inh)
O=C(O)Cn1nnc(-c2cccs2)n1	none
O=C(Cn1ccc(NC(=O)OCc2ccccc2)nc1=O)NCCc1c[nH]c2ccccc12	none
CCCC(=O)Nc1ccc(Cl)c(NC(=O)c2ccco2)c1	none
O=C(O)CN1C(=O)/C(=C\c2cc(Br)ccc2OCc2ccc(F)cc2)SC1=S	JMJD2A Tudor inconclusive, BAZ2B inh 56µM, G9a inh 45µM, HP1b chromo inh inconclusive (no result: L3MBTL1 inh)
CC(C)(C)N1NC2(CCCCC2)NC1=S	JMJD2A Tudor 18µM, BAZ2B inh inconclusive, G9a inh inconclusive
COc1ccc(NS(=O)(=O)c2cc(Br)cc3c2N(C(=O)C2CC2)CC3)cc1OC	none (no result: L3MBTL1 inh)
O=C(C=Cc1ccccc1)c1cc(Br)ccc1O	none (no result: BAZ2B inh, L3MBTL1 inh, G9a inh)
CCOc1ccccc1NS(=O)(=O)N(C)C	none (no result: L3MBTL1 inh)
Cc1nc(C(F)(F)F)c(C(=O)O)cc1-c1nc(-c2ccccc2)cs1	none (no result: L3MBTL1 inh)
CC1CCCN(Cc2c(O)ccc3c2O/C(=C\c2ccco2)C3=O)C1 (centres undefined)	JMJD2A Tudor inconclusive, BAZ2B inh inconclusive, G9a inh 3.55µM
COc1ccc(CNC(=O)c2cc3c(=O)oc4ccc(C)cc4c3s2)c(OC)c1	none (no result: L3MBTL1 inh)

High-throughput results deposited in PubChem by National Center for Advancing Translational Sciences (NCATS).
